# In article PMC4552634, “A New Set of Chemical Starting Points with Plasmodium falciparum Transmission-Blocking Potential for Antimalarial Drug Discovery” (PLoS ONE, 2015):
# About 3,200 (25%) of roughly 13,000 compounds showed an effect of 50% or more. This is one part of the list.
# Test system: P. falciparum stage V gametocytes
# Design: BacTiter-Glo ATP luminescence viability of purified stage V gametocytes in 384-well plates, per cent inhibition versus DMSO
# Conditions: 48 h, 5 µM; inhibitor
row,Structure (SMILES),% Inhibition [%]
1,CC(C)C(=O)NC(c1ccc(Cl)cc1)c1ccc2cccnc2c1O (stereo not shown) [TCMDC-124343],44.71
2,COc1ccccc1N1CCN(CCCCNC(=O)c2ccc(NC(=O)c3cc4ccccc4o3)cc2)CC1 [TCMDC-138115],-10.75
3,COC(=O)c1cccc(CNCc2ccc(-c3cccc(-c4nc5ccccc5[nH]4)c3)cc2)c1.O=C(O)C(F)(F)F [TCMDC-132555],70.67
4,O=C(/C=C/c1ccccc1Cl)Nc1ccc(Br)c(OCCN2CCN(CCN3CCCC3)CC2)c1 [TCMDC-140961],38.25
5,COc1ccc(-c2ccc(NC(=O)c3ccc(C#N)cc3)cc2)cc1CN1CCN(C)CC1 [TCMDC-133336],-18.08
6,NCCCNc1ccnc2cc(Cl)ccc12 [TCMDC-123921],17.37
7,O=C(C=Cc1ccc(Cl)c(Cl)c1)NCCCCCN1CCC(CCCNS(=O)(=O)c2ccc(Br)cc2)CC1 [TCMDC-139590],106.1
8,O=C(NC1CCN(Cc2ccccc2)CC1)c1cc(-c2cccnc2)nc2ccc(Cl)cc12 [TCMDC-125223],-0.2191
9,CCN(CCCN1CCCCC1)c1cc(C)nc(Nc2ccc(Oc3ccccc3)cc2)n1 [TCMDC-132426],49.81
10,CC(C)CNCc1ccc(-c2ccc(CNC3CCN(Cc4ccccc4)CC3)cc2)cc1 [TCMDC-140488],73.02
11,O=C(Nc1ccc(Cl)c(C(F)(F)F)c1)NC1CCN(CCCCCNC(=O)C2CC2c2ccc(Cl)c(Cl)c2)CC1 (stereo not shown) [TCMDC-136260],59.16
12,NC(=O)c1cccc(C(=O)Nc2ccc(-c3cccc(-c4nc5ccc(C(F)(F)F)cc5[nH]4)c3)cc2)c1 [TCMDC-132200],-70.46
13,O=S(=O)(NCCN1CCCC1)c1ccc(-c2ccc(CNC3Cc4ccccc4C3)cc2)cc1F [TCMDC-132237],105.2
14,O=C(Nc1ccccc1Oc1ccccc1)NC1CCN(c2ccnc3cc(Cl)ccc23)C1 (stereo not shown) [TCMDC-133401],-4.379
15,N#Cc1ccc2c(c1)CCN(CCC1CCC(NC(=O)c3ccc(-c4ccccn4)s3)CC1)CC2 (stereo not drawn) [TCMDC-139840],-69.85
16,CCOC(=O)c1ccc(COc2ccc(C)nc2)cc1 [TCMDC-131377],0.9057
17,COc1ccc2ncc(F)c(CCN3CCC(CNCc4cccc5c4OCO5)CC3)c2n1 [TCMDC-135851],-2.329
18,CCOC(=O)c1c(NC(NC(=O)c2ccc(C(C)(C)C)cc2)C(Cl)(Cl)Cl)sc2c1CCCC2 (stereo not shown) [TCMDC-125722],17.61
19,O=C(NC(Nc1ccc([N+](=O)[O-])cc1)C(Cl)(Cl)Cl)c1cccc(Cl)c1 (stereo not shown) [TCMDC-124129],26.63
20,CCN(CC)CCN(Cc1ccc(-c2ccc(C(F)(F)F)cc2)cc1)C(=O)Cn1c(CCc2cc(F)cc(F)c2)nc(=O)c2ccccc21 [TCMDC-140956],70.83
21,CCN(c1ccc(F)cc1)S(=O)(=O)c1cc(Br)cc2c1N(C(=O)C1CC1)CC2 [TCMDC-123802],-9.966
22,O=c1cc(NCCCNCc2cc(Cl)cc(Cl)c2OCc2ccccc2)[nH]c2ccccc12 [TCMDC-139488],-11.96
23,O=C(Nc1ccc(C(F)(F)F)cc1)c1cccc(S(=O)(=O)NC2CCN(CC3CCCCC3)C2)c1 (stereo not shown) [TCMDC-132485],-55.81
24,Cc1cccc2[nH]c(-c3ccc(-c4cccc(NC(=O)C(=O)c5cccn5C)c4)cc3)nc12 [TCMDC-136907],90.5

row,Structure (SMILES),% Inhibition [%]
1,Cc1ccc(C)c(NC(=O)NCCNc2ccnc(Nc3ccc(F)cc3)n2)c1 [TCMDC-133638],7.929
2,O=C(/C=C/c1ccc(F)c(Br)c1)NCCCCCN1CCC(c2c[nH]c3ccccc23)CC1 [TCMDC-139235],-23.07
3,CN1CC[C@H](N(Cc2ccccc2F)c2ccc(C#N)c(Cl)c2)C1 [TCMDC-137035],21.12
4,CCc1ccc(S(=O)(=O)Nc2cccc(CCN3CCC(N4CCCCC4)CC3)c2)cc1 [TCMDC-134077],77.96
5,O=C(CSc1nc(-c2ccccc2Cl)ns1)Nc1cccc(Cl)c1 [TCMDC-124548],67.64
6,C=CCOC(=O)N1CCC(CNCc2ccc(-c3cccc(-c4nc5ccccc5[nH]4)c3)cc2)C1.O=C(O)C(F)(F)F (stereo not drawn) [TCMDC-132566],89.86
7,CC(=O)c1sc(NC(=O)Nc2ccc(C)cc2C)nc1C [TCMDC-124895],-9.928
8,O=C(Nc1ccc2c(c1)CCN2C1CCN(Cc2ccc(C(F)(F)F)cc2F)C1)c1ccco1 (stereo not shown) [TCMDC-135070],-51.15
9,COc1cccc(Nc2c(C(N)=O)cnc3ccc(-c4ccccc4)cc23)c1 [TCMDC-135227],39.19
10,CCOc1cc(C)ccc1C1CCN(CCCCNC(=O)c2coc(-c3ccc(Cl)cc3)c2)CC1 [TCMDC-138530],-52.9
11,Cc1cccc(C(=O)Nc2ccnc(N3CCC(N(C)Cc4cccc(C#N)c4)CC3)c2)c1 [TCMDC-134973],-4.566
12,Cc1cc(NCC2CCN(CC3CCCCC3)C2)nc(Nc2ccc(Br)cc2)n1 (stereo not shown) [TCMDC-137024],-11.33
13,Cc1[nH]c(C)c(-c2ccc(Oc3ccc(Cl)cc3)c(Cl)c2)c(=O)c1Br [TCMDC-137409],21.95
14,NS(=O)(=O)c1ccc(CNc2ccc3ncc(-c4ccc(OC(F)(F)F)cc4)n3n2)cc1 [TCMDC-136685],61.81
15,CCN1CCN(c2cc(C)c3cc(NC(=O)C=Cc4cccc(OC)c4OC)ccc3n2)CC1 [TCMDC-123803],-23.17
16,Cc1ccc2[nH]c(-c3ccccc3N)cc2c1 [TCMDC-131289],-61.86
17,Cc1cc(NCCC(=O)Nc2ccccc2)nc(NCCc2ccc(F)cc2)n1 [TCMDC-134783],44.82
18,CCOc1ccnc(=O)[nH]1 [TCMDC-124258],20.67
19,CC(C)(C)OC(=O)NCc1ccc(Nc2nnc(-c3cccc(C(=O)NCCC(c4ccccc4)c4ccccc4)c3)o2)cc1 [TCMDC-134989],99.36
20,Nc1ncc(-c2ccccc2)cc1-c1nc2cc(Cl)c(F)cc2[nH]1 [TCMDC-138783],-16.12
21,COc1cc(Cc2cnc(N)nc2N)cc(OCCCCC2SC(=O)NC2=O)c1OC (stereo not shown) [TCMDC-137185],-7.728
22,CC[C@H]1CN2CC[C@H]1C[C@H]2[C@H](O)c1cc(-c2cccc(F)c2)nc2ccc(OC)cc12 [TCMDC-141194],63.72
23,CN(CC1CCC(NC(=O)/C=C/c2ccc(Cl)c(Cl)c2)CC1)C1CCC(c2c[nH]c3ccccc23)CC1 (stereo not shown) [TCMDC-140213],-15.26
24,CS(=O)(=O)O.Nc1nc(NCC2CCC(CNS(=O)(=O)c3cccc4ccccc34)CC2)nc2ccccc12 (stereo not shown) [TCMDC-124251],-1.432

row,Structure (SMILES),% Inhibition [%]
1,NC1CCN(CCc2ccc(NS(=O)(=O)c3cccc4ccccc34)cc2)CC1 [TCMDC-134084],55.68
2,Nc1ncc(-c2ccc(NC(=O)Nc3cc(C(F)(F)F)ccc3F)cc2)c(N)n1 [TCMDC-133420],7.471
3,CCCC(C)Nc1nc(C)cc(N[C@@H](CC(C)C)C(=O)NCc2ccc(C)cc2)n1 (stereo partly drawn) [TCMDC-134897],-16.22
4,c1cc(CN2CCC(CCN3CCCCC3)CC2)cc(-c2cccc(-c3nc4ccccc4[nH]3)c2)c1 [TCMDC-133920],106.4
5,Cc1cc(NCCc2ccc(O)cc2)nc(NCC(c2ccccc2)c2ccccc2)n1 [TCMDC-138305],99.17
6,CC(C)(C)c1ccc(Cn2c(=N)n(CC(=O)c3ccc(-c4ccccc4)cc3)c3ccccc32)cc1 [TCMDC-124030],98.24
7,CC1CCCCN1CCCNC(=O)c1cccc(-c2cc3cc(Cl)c(Cl)cc3[nH]2)c1 (stereo not shown) [TCMDC-141291],-28.41
8,CCCCC1(NC(=O)[C@@H](Nc2ccc(C#N)c3ccccc23)C2CCCCC2)CCCCC1 [TCMDC-136636],-65.73
9,COc1cc(-c2cc(-c3ccc(S(C)(=O)=O)cc3)cnc2N)ccc1O [TCMDC-133343],105.4
10,COc1cc(Cc2cnc(N)nc2N)cc(OCC(C)(C)C(=O)O)c1OC [TCMDC-137887],-9.297
11,CCOC(=O)c1cc(Cl)ccc1OCCCON1C(N)=NC(N)=NC1(C)C [TCMDC-131705],-0.9845
12,COc1ccc(C2CC(c3cccs3)=NN2C(=O)CNc2cccc(C#N)c2)cc1OC (stereo not shown) [TCMDC-125050],-31.46
13,Nc1ccc(-c2nc3c(ccc4ccccc43)[nH]2)cc1 [TCMDC-124395],24.31
14,Cc1cc2cc(-c3ccc(CN)cc3)ccc2nc1N [TCMDC-137774],101.7
15,COc1ccc(C)cc1NC(=O)CSc1nc2cccnc2n1C1CCCCC1 [TCMDC-123649],3.671
16,O=C(NCc1cccs1)[C@H](Cc1ccccc1)Nc1ccnc(NCCc2ccc(F)cc2)n1 [TCMDC-134825],42.49
17,CCN(CC)c1nc(Nc2cc(C)ccc2C)nc(Nc2ccccc2O)n1 [TCMDC-125766],-38.82
18,CCOC(=O)CCCOc1cc(Cc2cnc(N)nc2N)cc(OC)c1OC [TCMDC-137356],44.1
19,O=C(Cc1ccc(NC(=O)c2ccc(O)c(-c3ccc(Cl)c(Cl)c3)c2)cc1)NCCN1CCCCC1 [TCMDC-140861],-19.27
20,c1ccc2c(CNCCCN3CCN(CCCNCc4c5ccccc5cc5ccccc45)CC3)c3ccccc3cc2c1 [TCMDC-137909],115.6
21,Clc1ncccc1-c1nc(NCCC(c2ccccc2)c2ccccc2)no1 [TCMDC-134181],13.92
22,N#Cc1ccc(NC(=O)N2CCCN(CCCCCNC(=O)/C=C/c3ccc(Cl)c(Cl)c3)CC2)cc1 [TCMDC-135746],-26.45
